TEAD-YAP inh – TEAD-YAP interaction inhibition, primary screen, TEAD-YAP interaction inhibitor project, luminescence, HEK-TIYL cells; TEAD-Gal4/YAP UAS-luciferase luminescence; inhibition, % at 9.12 µM; actives 1.4% (n = 640,000); AID 1259422, 2018; in the data active means inhibition above about 32%;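 further: 0% = median of test compound wells and 100% = reference inhibitor wells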
MITF primary – MITF inhibitors, primary screen, biochemical, AlphaScreen, human; Microphthalmia-associated transcription factor (Homo sapiens), O75030; AlphaScreen MITF homodimerization, bead proximity signal; inhibition, % at 2.6 µM; actives 0.91% (n = 650,000); AID 1259374, 2018; in the data active means inhibition above about 50%;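 further: 0% = vehicle wells with protein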
FBW7 act – FBW7 E3 ligase activators, primary screen, biochemical, AlphaScreen, human | F-box/WD repeat-containing protein 7 (Homo sapiens), Q969H0 | AlphaScreen FBW7–phospho-cyclin E peptide binding, activator screen | normalized activity (activation), % at 26.1 µM | actives 0.13% (n = 650,000) | AID 1259310, 2017; in the data active means normalized activity above about 1.9%;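 further: purified mutant Fbw7 with reduced substrate affinity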
GPR151 activ – activators of human GPR151, primary screen, cell-based, PathHunter beta-arrestin, luminescence; PathHunter beta-arrestin GPR151 cells; AID 1508602, 2020; activation, % at 11.2 µM; actives 1% (n = 650,000); in the data active means activation above about 4.9%;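 further: 0% = median of compound wells and 100% = cells with positive control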
Target sequence (Q8TDV0 whole entry, looked up): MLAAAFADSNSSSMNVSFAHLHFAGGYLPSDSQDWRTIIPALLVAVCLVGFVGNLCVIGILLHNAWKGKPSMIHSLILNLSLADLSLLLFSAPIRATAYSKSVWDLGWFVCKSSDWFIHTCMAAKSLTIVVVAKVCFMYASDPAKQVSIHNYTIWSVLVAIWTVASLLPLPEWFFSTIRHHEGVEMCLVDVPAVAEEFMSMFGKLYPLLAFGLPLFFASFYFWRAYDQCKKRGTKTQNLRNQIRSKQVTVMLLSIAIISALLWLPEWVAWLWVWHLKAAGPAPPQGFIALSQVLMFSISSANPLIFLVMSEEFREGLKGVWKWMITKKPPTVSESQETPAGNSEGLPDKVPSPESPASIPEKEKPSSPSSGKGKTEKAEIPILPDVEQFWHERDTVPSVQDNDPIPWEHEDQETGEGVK
The depositor's hits bear a star. Hits are enriched below; roughly 3.5% of the tested compounds scored in any of these assays.

SMILES	TEAD-YAP inh	MITF primary	FBW7 act	GPR151 activ
C(=C\c1nc2ccccc2[nH]1)/c1ccccc1	80*	-7	0	-10
COc1cc(OC)cc(C(=O)N/N=C(\C)CC(=O)NCc2ccco2)c1	51*	-8	1	-1
COc1cc(OC)cc(C(=O)N2CCN(c3cccc(C)c3C)CC2)c1	47*	12	0	-1
Nc1ccc(C(=O)Nc2ccc(O)cc2)cc1	26	6	0	0
Cc1cccc2cc(CN(CC3CCCO3)C(=O)CC(C)(C)C)c3nnnn3c12 (stereo not drawn)	-1	-1	0	1
Cc1cc(NC(=O)CCCn2nc(C)c([N+](=O)[O-])c2C)n(-c2ccccc2)n1	6	7	1	0
CC1CN(Cc2cc([N+](=O)[O-])c3cccnc3c2O)CC(C)O1 (stereo not drawn)	54*	84*	-1	-1
COc1cc(OC)cc(C(=O)N/N=C(\C)CC(=O)Nc2cccc(C)c2C)c1	50*	-8	0	2
COCCOC(=O)c1[nH]c2c(c1C)C(=O)CC(c1ccccc1Cl)C2 (stereo not drawn)	40*	3	0	0
CC1=C(C)/C(=N\S(=O)(=O)c2ccc(C)cc2)C=C(N(C)C)C1=O	4	84*	0	0
O=C(O)CNc1cc(N2CCCCCC2)c2noc3c2c1C(=O)c1ccccc1-3	77*	61*	-1	-5
CCOC(=O)c1[nH]c(C)c(C(=O)N2CCc3ccccc32)c1C	49*	-4	0	0
Cc1cccc(N2C(=O)NC(=O)/C(=C\c3ccoc3)C2=O)c1	-4	58*	0	-1
O=C(Oc1cccc(NC(=O)c2ccco2)c1)c1cccc(S(=O)(=O)N2CCOCC2)c1	-12	18	1	-3
Cc1cc(Cl)ccc1N(CC(=O)Nc1cccc(C(F)(F)F)c1)S(C)(=O)=O	2	17	0	-1
Cc1cccc(NC(=O)c2cnc(N3CCN(c4ncccn4)CC3)c3ccccc23)n1	53*	-4	0	0
CCN1CCN(CC(O)CN2CCn3c4c(c5cc(C6CCCCC6)ccc53)CCCC42)CC1 (stereo not drawn)	-1	51*	0	-1
CCc1ccc(CN2CCC(C(=O)N3CCN(CC)CC3)CC2)cc1	-3	45	0	0
CCn1cc(C(=O)N2CCN(Cc3nc(-c4ccc(F)cc4)cs3)CC2)c(=O)c2ccc(C)nc21	61*	10	0	-1
COc1ccc(NC(=O)C(=O)N/N=C/c2ccc(C(=O)O)cc2)c(OC)c1	2	9	0	-1
COc1cc(C(Nc2ccccn2)c2ccc3cccnc3c2O)cc(Br)c1OC (stereo not drawn)	76*	19	0	0
O=C(NC1CCCCCC1)c1ccc2c(c1)OCO2	44*	3	0	-7
COC(=O)C1=CN(CC2CCCO2)C=C(C(=O)OC)C1c1cccc(Cl)c1 (stereo not drawn)	-7	-17	0	1
Cc1ccc(-n2nc3ccc(N)cc3n2)cc1Cl	-20	-5	0	-1
CCn1c(-c2ccc(Cl)cc2)csc1=Nc1cc(OC)c(Cl)cc1OC	35*	6	0	2
SMILES	TEAD-YAP inh	MITF primary	FBW7 act	GPR151 activ
C/C(=N\Nc1ccc(C(F)(F)F)cn1)c1ccc(O)cc1	-1	-8	0	0
OCCCNc1ccc2ncc(-c3ccco3)n2n1	6	9	0	1
O=C1C(=C2SCCS2)CC/C1=C\c1ccco1	18	91*	-1	3
CC(=O)NCC1CCCN(c2nc3nonc3nc2N2CCCCCC2)C1 (stereo not drawn)	5	-9	0	-1
NC(=O)c1ccsc1NC(=O)/C=C/c1ccccc1	81*	-2	0	-11
N#CC1=C(SCC(=O)Nc2ccccc2[N+](=O)[O-])NC(=O)CC1c1ccccc1F (stereo not drawn)	34*	28	1	1
O=C(Nc1ccc(Br)cc1)c1cnn2ccccc12	32*	6	0	-3
Cn1cc(-c2cccc3cnc(NC4CCN(C(=O)N5CCCC5)C4)nc23)cn1 (stereo not drawn)	39*	0	0	-1
Cc1nc(C)n(-c2ccc(Nc3cc(-c4nn(-c5ccc(C#N)cc5)cc4-c4ccccc4)ccn3)cc2)n1	42*	18	1	-2
Cc1ccc(NN=c2c(=O)c3ccccc3c2=O)cc1	-39	27	0	0
O=C(NCc1cccs1)C(=O)NC1CC1	2	3	0	0
CCCCc1ccc(-c2nc(Nc3cc(Sc4ccc(F)cc4)cc([N+](=O)[O-])c3)c3ccccc3n2)cc1	57*	10	0	1
COc1ccc(C)cc1NC(=O)c1sc2ncn(Cc3ccccc3F)c(=O)c2c1C	9	21	0	-1
CCc1ccc(/C=N/NC(=O)c2ccoc2C)cc1	23	8	0	-9
CCOc1cccc(/C=N\NC(=O)c2cccnc2)c1O	31	59*	-1	-1
OCc1ccc(-c2cnn3c(NCCc4cccnc4)ccnc23)cc1	-5	12	1	0
O=C(O)c1ccc(N2C(=O)c3ccc(Oc4ccc([N+](=O)[O-])cc4)cc3C2=O)cc1[N+](=O)[O-]	3	-10	2.5*	0
CCc1ccc(OCC(=O)O/N=C(\N)c2ccc([N+](=O)[O-])cc2)c(Br)c1	10	-4	0	0
Cc1ncc2c(c1CNS(=O)(=O)Cc1ccccc1)CCN(C(=O)CN1CCCC1)C2	-9	7	0	0
OC(CNC1CCCC1)COCc1ccccc1Cl (stereo not drawn)	5	26	0	0
O=C(N/N=C/c1ccc(O)cc1O)c1cc2ccccc2cc1O	67*	4	-1	-1
CC(C)CN1C(=O)C(=O)/C(=C(/O)c2ccccc2)C1c1ccccc1 (stereo not drawn)	-9	14	0	0
Cc1ncn(-c2ccc(Nc3nccc(NC4CCN(C(=O)OC(C)(C)C)C4)n3)cc2)n1 (stereo not drawn)	46*	7	0	1
COc1ccc(-c2nc(NCCN(C(C)C)C(C)C)c3ncn(C(C)C)c3n2)cc1	39*	-2	0	1
CCCCCNc1sc(Cl)c([N+](=O)[O-])c1[N+](=O)[O-]	65*	13	0	-1
COc1ccc2c(c1)OC(C)CN(C(=O)CCc1cnn(C)c1)C2 (stereo not drawn)	8	21	0	-1
COc1cc(CNCc2cccc(OC)c2OC)cc(OC)c1	3	21	0	1

Screens: PubChem, The Scripps Research Institute Molecular Screening Center
